The source of these data is PubChem BioAssay (NCATS).

Records with an inconclusive call do not appear. Values without a mark were called inactive. Calls of active or inactive are those of the source. Calls follow the shape of the dose curve; as a rule, active = well fitted cell-killing curve with a large enough effect; inconclusive = small, poorly fitted or top-dose-only effect, or effect the other way; inactive = no such curve, though single readings can be large or run the other way.

Test [1] can be described thus: Viability qHTS for spleen associated tyrosine kinase inhibitor (SYKi) naive MV4-11 cells (AID 1963823). Also: nearly all actives have a fitted effect of over 40% in size. The method in brief: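 qHTS, SYK inhibitor-naive MV4-11; 500 cells/well; 72 hr compound exposure, 37 C; CellTiter-Glo added, 10 min RT; luminescence read.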
The nature of test [2]: Viability qHTS for spleen associated tyrosine kinase inhibitor (SYKi) drug resistant MV4-11 cells (AID 1963824). Also: nearly all actives have a fitted effect of over 35% in size. The method in brief: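 SYK-inhibitor-resistant MV4-11 AML cells were seeded at 500 per well onto compound and cultured 72 hours (37 °C, 5% CO2). CellTiter-Glo was then added, and after 10 min at room temperature, luminescence gave viability.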
On the technique in general: In qHTS, concentration-response curves come from the screen itself.
Potency is read from the fitted curve at half-maximal effect.

As to `O=C1Nc2ccc3ncsc3c2/C1=C/c1cnc[nH]1`, the Potency in test [1] was 0.082 µM (active); in test [2] it was 0.164 µM (active).
As for `CC1=CC2/C=C(\C)CCC(O)C(O)/C=C/C(=O)OC23C(=O)NC(CC(C)C)C3C1C` (configuration not stated), the Potency in test [1] and in test [2] was 7.96 µM (active) in each case.
Turning to `Fc1cc(F)c2c(c1)[C@H]1C=CC[C@H]1C(c1cccnc1)N2` (some centres not stated), the Potency in test [1] is 2.91 µM (active); in test [2], 3.66 µM (active).
Consider `CC[C@H]1CN2CC[C@H]1C[C@@H]2[C@@H](O)c1ccnc2ccc(OC)cc12`, for which the Potency entry in test [1] and in test [2] was “inactive” throughout.
Regarding `CC(=O)OC[C@]12[C@H](OC(C)=O)C(=O)[C@@H]3[C@@H](O)[C@@]14O[C@@]3(C)COC(=O)c1cccnc1[C@@H](C)[C@H](C)C(=O)O[C@@H]([C@H](OC(C)=O)[C@@H]2OC(C)=O)[C@]4(C)O`, the Potency in test [1] and in test [2] was 5.44 µM (active) each time.
Turning to `C=C1[C@@H](C)[C@H]2[C@H](Cc3ccccc3)NC(=O)[C@]23OC(=O)/C=C/C(=O)CCC[C@@H](C)C/C=C/[C@H]3[C@@H]1O`, the Potency in test [1] and in test [2] was 0.92 µM (active) in each case.
On to `CC[C@@H]1C[C@H]2CC[C@H](O2)[C@H](C)C(=O)O[C@@H](C)C[C@@H]2CC[C@@H](O2)[C@@H](C)C(=O)O[C@H](C)C[C@H]2CC[C@H](O2)[C@H](C)C(=O)O[C@@H](C)C[C@@H]2CC[C@@H](O2)[C@@H](C)C(=O)O1`, for which the Potency was 0.0343 µM (active) in test [1] and 0.0385 µM (active) in test [2].
For the compound `COC(=O)C12C(=O)C(C)(O)C(=O)C1(C)C(C)=CC1C34CCC(OC3=O)C(C)(CO)C4CCC12C` (configuration not stated), the Potency result in test [1] and in test [2] was “inactive” each time.
For the compound `COC1CC(OC2CCC3(C)C(CCC4C3CCC3(C)C(C5=CC(=O)OC5)C(OC(C)=O)CC43O)C2)OC(C)C1OC1OC(CO)C(O)C(O)C1O` (configuration not stated), the values for the Potency in test [1] and in test [2] were 0.769 µM (active) and 0.485 µM (active), respectively.
With `CC(C)C(=O)O[C@H]1[C@@H]2[C@H](C)C(=O)O[C@@H]2C[C@@H](C)[C@@H]2C=CC(=O)[C@]21C`, the Potency was 3.6 µM (active) in test [1] and 2.27 µM (active) in test [2].
As to `CC1=CC2OC3CC(O)[C@](C)([C@@]2(C)C(O)C1=O)[C@]31CO1` (some centres not stated), the Potency in test [1] and in test [2] was 1.84 µM (active) in each case.
With `C/C=C(\C)C(=O)OC1C(C)OC(OC2C(C)OC(OC3CCC4(C)C(=CCC5C4CCC4(C)C(C(C)OC6OC(COC7OC(CO)C(O)C(O)C7O)C(O)C(O)C6O)CCC54O)C3)CC2OC)C(O)C1OC` (configuration not stated), the viability (% of control) in test [1] is 78.5% [at 9.25 µM]. Further, the viability, % of control in test [2] was 105% [at 9.25 µM].
On to `CC(=O)O[C@@H]1[C@H]2CC[C@H]3[C@@](C)(O)[C@@H]4C[C@H](O)C(C)(C)[C@@]4(O)[C@H](O)C[C@@]13C[C@@]2(C)O`, for which the Potency entry in test [1] and in test [2] was “inactive” each time.
For `CO[C@H]1[C@H](O)[C@H](O[C@H]2CC[C@]3(C)C4CC[C@]5(C)[C@H](C6=CC(=O)OC6)CC[C@]5(O)C4CC[C@@H]3C2)O[C@@H](C)[C@@H]1O` (some centres not stated), the Potency in test [1] is 0.0252 µM (active); in test [2] it was 0.0112 µM (active).
As to `C[C@]12CCC(=O)C=C1CC[C@@H]1[C@@H]2[C@@H](O)C[C@]2(C)C(=O)CC[C@@H]12`, the Potency entry in test [1] and in test [2] was “inactive” throughout.
For the compound `CN1C(=O)[C@@H](Cc2c[nH]c3ccccc23)N=C(c2ccccc2F)c2ccccc21`, the Potency in test [1] and in test [2] was 20.6 µM (active) in each case.
Regarding `Cc1cccc(NC(=O)c2ccc(C(F)(F)F)cc2C(=O)O)n1`, the Potency result in test [1] and in test [2] was “inactive” in each case.
As for `C[C@@H]1C(=O)O[C@H]2[C@H](O)[C@@]34[C@@H]5OC(=O)[C@@]3(O[C@@H]3OC(=O)[C@@H](O)[C@@]34[C@H](C(C)(C)C)[C@H]5O)[C@@]12O`, the Potency result in test [1] and in test [2] was “inactive” in each case.
On to `CC(=O)O[C@@H]1CC2C(C)(C)C(=O)C=C[C@]2(C)C2CC[C@]3(C)C(=CC(=O)O[C@H]3c3ccoc3)[C@@]21C` (some centres not stated), for which the Potency in test [1] was 11.6 µM (active); in test [2], 13 µM (active).
With `CC(C)(C)NCC(O)c1ccccc1Cl` (configuration not stated), the Potency result in test [1] and in test [2] was “inactive” in each case.
On to `CO[C@@H]1[C@H](O)[C@@H](O[C@@H]2C[C@H]3CC[C@@H]4C(CC[C@]5(C)[C@@H](C6=CC(=O)OC6)CC[C@]45O)[C@@]3(C)[C@H](O)C2)O[C@H](C)[C@@H]1O[C@@H]1O[C@H](CO)[C@@H](O)[C@H](O)[C@H]1O` (some centres not stated), for which the Potency in test [1] is 0.0968 µM (active); in test [2] it was 0.0544 µM (active).
